Sampled rows, rich in hits. Any-hit rate of the full collection: about 11%.
Sm TGR block – inhibitors of Schistosoma mansoni thioredoxin glutathione reductase. actives 3% (n = 360,000). Q962Y6. purified TGR, DTNB reduction, TNB absorbance 405 nm. AID 485364. Potency, µM (doses to about 114 µM), usual class: inhibitors; further: nearly all actives have a fitted effect of over 60% in size
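TGR 20 nM + NADPH 100 uM (dispensed conc.), cpd preinc 15 min RT; start with NADPH (500 uM addition) then DTNB (15 mM addition). Kinetic TNB absorbance, 405 nm filter. Four-parameter Hill fit across titration.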
Pf growth 48h – P. falciparum growth inhibition at 48 hours (one generation) | P. falciparum luciferase growth in erythrocytes, 48 h | Potency, µM (top dose mostly 28.7 µM), actives largely listed as inhibitors | actives 5.9% (n = 310,000) | AID 504832
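Read-out is firefly luciferase luminescence from an integrated reporter in P. falciparum, so falling signal marks reduced parasite growth. Infected erythrocytes were at 2% hematocrit and 0.1% parasitemia (final) in Albumax-supplemented RPMI 1640.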
NS1 inh – influenza NS1 inhibition; Potency, µM (titrated, usually from 46.1 µM); actives 0.4% (n = 270,000); calls by dose curve; further: actives are rising curves; nearly all actives have a fitted effect of over 50% in size
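Growth recovery, yeast-based: influenza A NS1 expressed in S. cerevisiae causes slow growth, and suppressors are detected by OD600. The parent strain without NS1 is used as positive control.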
AMA1-RON2 inh – AMA1-RON2 (P. falciparum) interaction inhibition. AlphaScreen AMA1-biotinylated RON2 peptide binding. Potency, µM (highest dose often 58.2 µM), usual class: inhibitors. actives 0.2% (n = 360,000); further: nearly all actives have a fitted effect of over 45% in size
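AMA1 (3D7) with his tag at 25 nM final met compounds first, then biotinylated RON2 peptide at 25 nM; detection used donor plus acceptor beads, 10 µg/mL apiece, read by AlphaScreen after 30 min at room temperature.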
Pf growth 96h – P. falciparum growth inhibition at 96 hour, primary screen for plastid delayed-death inhibitors | P. falciparum luciferase reporter growth, 96 h | Potency, µM (top dose mostly 28.7 µM), hits mostly inhibitors | AID 504834 | actives 6.9% (n = 320,000)
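96 h incubation, 37 C, 5% CO2, of luciferase-reporter P. falciparum-infected RBCs (2% hematocrit, 0.05% parasitemia final) with test compounds; endpoint luminescence.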
Numbers stand for hits; - = inactive; ? = inconclusive; . = no result shown; [ ] = dose if it differs, or a comment. Unless noted, the call rests on the fitted dose curve; in most records, active means well fitted curve in the direction sought with a large enough effect; inconclusive means small, poorly fitted or top-dose-only effect, or another doubt; inactive means no such curve, though single readings can be large; an effect the other way counts as inactive or inconclusive.

SMILES | Sm TGR block | Pf growth 48h | NS1 inh | AMA1-RON2 inh | Pf growth 96h
COC(=O)c1c(CSc2ccc(Cl)cc2)noc1C(=O)NCc1ccco1 | - | - | - | - | -
CC1(C(=O)N2CCC(CC3CC(c4ccc(Cl)cc4)=NO3)(C(=O)NCC3CCCCC3)CC2)CC1 (stereo not given) | - | ? | - | - | 1.5µM
CC[C@@]12C(=O)N(c3cccc(F)c3)C(=O)N1[C@H](c1cccc(C)c1)[C@@H]1C(=O)N(Cc3ccccc3)C(=O)[C@@H]12 | - | ? | - | - | ?
COC(=O)Cn1c(CN(C)Cc2ccccc2)nc2c1c(=O)n(C)c(=O)n2C | - | - | - | - | ?
CCOC(=O)c1ccccc1NC(=O)N(C)CCc1c(C)nn(CC)c1C | - | . | . | . | .
COc1cc(/C=N/Nc2nc(Nc3ccccc3)nc(-n3nc(C)cc3C)n2)cc(OC)c1OC | - | 3.3µM | - | - | -
CC(=O)Oc1ccccc1Cn1c(C)c(C(=O)NCc2cccc([N+](=O)[O-])c2)sc1=O | . | . | . | - | .
CN(CC(=O)Nc1ccccc1C(F)(F)F)C(=O)COc1ccccc1Cc1ccccc1 | - | ? | . | - | ?
O=C(NCCCN1CCCC1=O)Nc1ccc(Br)cc1Cl | - | - | - | - | 10µM
COc1ccc(C)cc1Nc1nc(N)c2cc(OC)c(OC)cc2n1 | - | 1µM | - | ? | -
Cn1cc(C(=O)NCCN2CCN(c3cccc(Cl)c3)CC2)c2c3ccccc3n(C)c2c1=O | - | 1µM | - | - | ?
Cc1ccc2sc(N(CCCN(C)C)C(=O)c3ccc(S(=O)(=O)N(C)C)cc3)nc2c1C | - | ? | . | - | ?
Cc1ccc(NC(=O)c2ccc(OC(=O)c3ccco3)cc2)cc1 | - | - | - | - | -
Cc1ccc(S(=O)(=O)/N=C(/Nc2ccc(F)cc2F)c2ccccc2)cc1 | - | - | - | - | ?
CC1CCCC(NC(=O)c2ccc(COc3ccccc3)o2)C1C (stereo not given) | - | ? | - | - | -
Cc1cc(C)c2nc(/N=C(\N)NC(=O)c3ccccc3)nc(C)c2c1 | - | ? | - | - | ?
CC(C)c1ccc(NC2CCCN(C(=O)c3ccoc3)C2)cc1 (stereo not given) | - | - | - | - | -
CCOC(=O)CCCCC(=O)c1[nH]c(=O)[nH]c1C[n+]1ccc(C)cc1 | 35.5µM | - | . | ? | -
CCOc1cccc(C=Nc2cc(C)cc(C)c2O)c1O | 3.98µM | ? | - | - | .
Cc1c(C#N)c2ccccc2n1CC(=O)NC(C)c1ccccc1 (stereo not given) | - | 2.94µM | - | - | .
COC(=O)c1c(-n2c(C)cc(C=O)c2C)sc2c1CCCC2 | - | 10µM | - | - | ?
CCOc1cc(/C=C2/C(=O)ON=C2C)ccc1OCc1ccccc1 | 50µM | ? | - | - | -
O=C(O)CSc1nnc(CNc2cccc(C(F)(F)F)c2)n1Cc1ccco1 | - | - | - | - | 6.6µM
CC(=O)N1CCN(c2ccc(NC(=S)NC(=O)c3ccc(C)c([N+](=O)[O-])c3)cc2)CC1 | 11.2µM | - | - | - | -
COc1ccc(-c2nc(C#N)c(NCCCN(C)C)o2)cc1OC | - | - | - | - | -
SMILES | Sm TGR block | Pf growth 48h | NS1 inh | AMA1-RON2 inh | Pf growth 96h
Cc1ccc(-c2cn3cccnc3n2)cc1NC(=O)c1c(-c2ccccc2Cl)noc1C | - | ? | - | - | -
O=C(NCc1ccccc1)Nc1nnc([C@@H]2C[C@H](O)[C@@H](CO)O2)s1 | . | . | . | - | .
COc1ccc(S(=O)(=O)Nc2ccc3c(c2)C(=O)N([C@@H](C)CO)C[C@H](C)[C@H](CN(C)CC2CC2)O3)cc1 | . | . | . | - | .
O=C(NCCOCCO)C(=O)Nc1c2c(nn1-c1ccc(F)cc1)CSC2 | - | . | . | . | .
Cc1noc(C)c1CSCC(=O)Nc1nc(-c2ccc(F)c(F)c2)cs1 | - | 10µM | . | - | ?
Cc1cccc2sc(NC(=O)C3CCCN(S(=O)(=O)c4cccc5nonc45)C3)nc12 (stereo not given) | - | 11.7µM | - | - | ?
Cc1ccccc1NS(=O)(=O)c1ccc2[nH]cc(C(=O)NC3CCCCC3)c(=O)c2c1 | - | 12µM | . | . | 12µM
O=S(=O)(c1ccc(OC(F)(F)F)cc1)N1CCC(c2nnnn2-c2ccc(F)cc2)CC1 | - | . | . | . | .
NC(=O)c1c(NC(=O)CSc2nnc(Cc3ccccc3)n2Cc2ccco2)sc2c1CCC2 | 25µM | ? | - | - | -
CC(=O)c1ccc(NC(=O)CSc2ccc(-c3cccs3)nn2)cc1 | - | . | . | . | .
O=C(CN1C(=O)NC2(CCCC2)C1=O)NNC(=O)c1ccc(Cl)cc1 | - | - | . | - | -
COc1ccc(CCn2c(=O)c3cccnc3n(CC(=O)Nc3ccc(C)cc3C)c2=O)cc1OC | - | . | . | . | .
CN(C)S(=O)(=O)c1cccc(NC(=O)CC23CC4CC(CC(C4)C2)C3)c1 | - | 15µM | - | - | ?
COC(=O)c1ccc(NC(=S)NC(=O)c2cccnc2)cc1 | ? | - | - | - | -
CCN(CC)c1cc(C)c2cc(NC(=O)c3ccccc3Cl)ccc2n1 | - | . | . | . | .
CCOC(=O)C1=C(O)c2ccccc2C(=O)/C1=C\c1ccc(CC)cc1 | 4.5µM | 3.3µM | - | ? | ?
CC(=O)c1ccc(Nc2ncnc3ccc(Br)cc23)cc1 | . | . | . | - | .
O=C(Cn1cc(SCc2cccc(Cl)c2)c2ccccc21)N1CCCCCC1 | - | . | . | . | .
CCOC(=O)c1c(/N=C/c2cc([N+](=O)[O-])ccc2O)sc(C)c1C | - | ? | . | - | 9.3µM
C=CCNC(=O)/C(=C\C=C\c1ccccc1)NC(=O)c1ccccc1Cl | - | - | - | - | -
Clc1ccccc1-c1nc2ccccc2[nH]1 | - | - | - | - | -
O=C(CSCc1ccccc1)Nc1ccc(S(=O)(=O)Nc2ncccn2)cc1 | - | - | - | - | -
CCCCn1c(N)c(N(C)C(=O)C2CCCC2)c(=O)[nH]c1=O | - | - | . | - | -
CCOC(=O)C1=C(C)N=C2SCCC(=O)N2[C@@H]1/C=C/c1ccccc1 | - | - | - | - | -
O=C(CCSCCc1ccccn1)Nc1ccccc1C(F)(F)F | - | . | . | . | .
SMILES | Sm TGR block | Pf growth 48h | NS1 inh | AMA1-RON2 inh | Pf growth 96h
CCCCCCN=C1CC(C)(C)CC(=O)/C1=C(/O)CCC | - | ? | - | - | 6.57µM
CCN(CCCNC(=O)Cn1ncc2c3ccccc3n(C)c2c1=O)c1cccc(C)c1 | - | . | . | . | .
CCOC(=O)[C@H]1[C@H]2COc3cc(OC)ccc3[C@@H]2N2C(=O)c3cc(OC)ccc3NC(=O)[C@@]12C | - | 1.31µM | . | - | 6.57µM
CC(C)(C)c1nnc(N/N=C/c2cc(Br)ccc2O)n(N)c1=O | - | 3.3µM | - | - | 8.3µM
CCCCOc1cc(C(=O)NCCN(CC)CC)c2ccccc2n1 | - | 13µM | - | - | 10µM
CC(C)(C)OC(=O)N1CCC(CC2CC(c3ccc(Cl)cc3)=NO2)(C(=O)NCC2CCCCC2)CC1 (stereo not given) | - | - | - | - | ?
Cc1cc(C)c[n+](CC(=O)c2ccc(NC(=O)c3ccccc3)cc2)c1 | . | ? | - | - | -

Assay outcomes: PubChem BioAssay, National Center for Advancing Translational Sciences (NCATS)
